Measured values taken from PubChem BioAssay AID1159580 (chemical genetic matrix, 2015).
“And” between values parts separate entries of the source, which are not always exact repeats. Equal values may be shown once. Out of some 5,500 compounds screened, about 2,000 (36%) were called active. About 18% were inconclusive and are not listed. The list shows a part of the results. Values without a mark were called inactive. Rule as the data show it: active = normalized growth mostly below about 0.91 (no sharp cut-off); inconclusive = no clear call, values can overlap the other calls; inactive = mostly above about 0.92.

Experiment: chemical genetic growth profiling, strain panel (AID 1159580);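 also: tested at 20 µM; growth read once vehicle control cultures reached saturation at 30 °C; 1 = growth at the plate median or of vehicle wells; lower values mean less growth of the strain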
Conditions: growth OD

O=C(c1ccc(Cl)cc1)N1CCN(c2ccc(C(F)(F)F)cn2)CC1
normalized growth (S. cerevisiae deletion strains, locus YAL013W, strain DEP1, active compounds read low): 0.934
normalized growth (S. cerevisiae deletion strains, locus YAR019C, strain CDC15, active compounds read low): 0.973
normalized growth (S. cerevisiae deletion strains, locus YBL105C, strain PKC1, active compounds read low): 0.992
normalized growth (S. cerevisiae deletion strains, locus YBR135W, strain CKS1, active compounds read low): 0.997
normalized growth (S. cerevisiae deletion strains, locus YBR136W, strain MEC1, active compounds read low): 0.988
normalized growth (S. cerevisiae deletion strains, locus YBR160W, strain CDC28, active compounds read low): 0.973
normalized growth (S. cerevisiae deletion strains, locus YBR229C, strain ROT2, active compounds read low): 0.824 (active)
normalized growth (S. cerevisiae deletion strains, locus YDL017W, strain CDC7, active compounds read low): 0.995
normalized growth (S. cerevisiae deletion strains, locus YDL028C, strain MPS1, active compounds read low): 0.968
normalized growth (S. cerevisiae deletion strains, locus YDL101C, strain DUN1, active compounds read low): 0.986 and 0.988
normalized growth (S. cerevisiae deletion strains, locus YDL108W, strain KIN28, active compounds read low): 0.979
normalized growth (S. cerevisiae deletion strains, locus YDL132W, strain cdc53, active compounds read low): 0.988
normalized growth (S. cerevisiae deletion strains, locus YDL214C, strain PRR2, active compounds read low): 0.937
normalized growth (S. cerevisiae deletion strains, locus YDR052C, strain DBF4, active compounds read low): 1
normalized growth (S. cerevisiae deletion strains, locus YDR054C, strain cdc34, active compounds read low): 0.978
normalized growth (S. cerevisiae deletion strains, locus YDR150W, strain NUM1, active compounds read low): 0.843
normalized growth (S. cerevisiae deletion strains, locus YDR226W, strain ADK1, active compounds read low): 0.979
normalized growth (S. cerevisiae deletion strains, locus YDR477W, strain SNF1, active compounds read low): 0.936
normalized growth (S. cerevisiae deletion strains, locus YEL061C, strain CIN8, active compounds read low): 0.8 (active)
normalized growth (S. cerevisiae deletion strains, locus YER123W, strain YCK3, active compounds read low): 0.913
normalized growth (S. cerevisiae deletion strains, locus YER133W, strain GLC7, active compounds read low): 0.955
normalized growth (S. cerevisiae deletion strains, locus YFL009W, strain cdc4, active compounds read low): 0.967
normalized growth (S. cerevisiae deletion strains, locus YFL029C, strain CAK1, active compounds read low): 0.981
normalized growth (S. cerevisiae deletion strains, locus YFR003C, strain YPI1, active compounds read low): 0.993
normalized growth (S. cerevisiae deletion strains, locus YFR019W, strain FAB1, active compounds read low): 0.968
normalized growth (S. cerevisiae deletion strains, locus YFR028C, strain CDC14, active compounds read low): 0.978
normalized growth (S. cerevisiae deletion strains, locus YGR040W, strain KSS1, active compounds read low): 0.954
normalized growth (S. cerevisiae deletion strains, locus YGR052W, strain FMP48, active compounds read low): 0.978
normalized growth (S. cerevisiae deletion strains, locus YGR078C, strain PAC10, active compounds read low): 0.933
normalized growth (S. cerevisiae deletion strains, locus YGR092W, strain DBF2, active compounds read low): 0.89
normalized growth (S. cerevisiae deletion strains, locus YGR229C, strain SMI1, active compounds read low): 0.551 (active)
normalized growth (S. cerevisiae deletion strains, locus YHR030C, strain SLT2, active compounds read low): 0.0888 (active) and 0.729 (active)
normalized growth (S. cerevisiae deletion strains, locus YHR079C, strain IRE1, active compounds read low): 0.88
normalized growth (S. cerevisiae deletion strains, locus YHR082C, strain KSP1, active compounds read low): 0.96
normalized growth (S. cerevisiae deletion strains, locus YHR087W, strain rtc3, active compounds read low): 0.947
normalized growth (S. cerevisiae deletion strains, locus YHR205W, strain SCH9, active compounds read low): 0.857
normalized growth (S. cerevisiae deletion strains, locus YIL147C, strain SLN1, active compounds read low): 0.986
normalized growth (S. cerevisiae deletion strains, locus YJL095W, strain BCK1, active compounds read low): 0.892
normalized growth (S. cerevisiae deletion strains, locus YJL128C, strain PBS2, active compounds read low): 0.942
normalized growth (S. cerevisiae deletion strains, locus YJL157C, strain FAR1, active compounds read low): 0.979
normalized growth (S. cerevisiae deletion strains, locus YJR016C, strain ILV3, active compounds read low): 0.986
normalized growth (S. cerevisiae deletion strains, locus YJR043C, strain POL32, active compounds read low): 0.993
normalized growth (S. cerevisiae deletion strains, locus YJR066W, strain TOR1 (second series), active compounds read low): 0.974
normalized growth (S. cerevisiae deletion strains, locus YJR066W, strain TOR1, active compounds read low): 0.891
normalized growth (S. cerevisiae deletion strains, locus YJR075W, strain HOC1, active compounds read low): 1.11 [resistant] (active)
normalized growth (S. cerevisiae deletion strains, locus YKL048C, strain ELM1, active compounds read low): 0.963
normalized growth (S. cerevisiae deletion strains, locus YKL067W, strain YNK1, active compounds read low): 0.925
normalized growth (S. cerevisiae deletion strains, locus YKL101W, strain HSL1, active compounds read low): 0.911
normalized growth (S. cerevisiae deletion strains, locus YKL193C, strain SDS22, active compounds read low): 0.988
normalized growth (S. cerevisiae deletion strains, locus YKL203C, strain TOR2, active compounds read low): 1.02
normalized growth (S. cerevisiae deletion strains, locus YLR039C, strain RIC1, active compounds read low): 1.16
normalized growth (S. cerevisiae deletion strains, locus YLR058C, strain SHM2 (second series), active compounds read low): 0.974
normalized growth (S. cerevisiae deletion strains, locus YLR085C, strain ARP6, active compounds read low): 0.436 (active)
normalized growth (S. cerevisiae deletion strains, locus YLR113W, strain HOG1, active compounds read low): 0.813 (active)
normalized growth (S. cerevisiae deletion strains, locus YLR133W, strain CKI1, active compounds read low): 0.95
normalized growth (S. cerevisiae deletion strains, locus YLR262C, strain YPT6, active compounds read low): 1.1
normalized growth (S. cerevisiae deletion strains, locus YLR403W, strain SFP1, active compounds read low): 0.957
normalized growth (S. cerevisiae deletion strains, locus YML070W, strain DAK1, active compounds read low): 0.921
normalized growth (S. cerevisiae deletion strains, locus YML094W, strain GIM5, active compounds read low): 0.802 (active)
normalized growth (S. cerevisiae deletion strains, locus YMR001C, strain CDC5, active compounds read low): 0.977
normalized growth (S. cerevisiae deletion strains, locus YMR205C, strain PFK2 (second series), active compounds read low): 0.957
normalized growth (S. cerevisiae deletion strains, locus YMR219W, strain ESC1, active compounds read low): 0.958
normalized growth (S. cerevisiae deletion strains, locus YMR263W, strain SAP30, active compounds read low): 0.963
normalized growth (S. cerevisiae deletion strains, locus YMR277W, strain FCP1, active compounds read low): 0.962
normalized growth (S. cerevisiae deletion strains, locus YMR307W, strain GAS1, active compounds read low): 0.272 (active)
normalized growth (S. cerevisiae deletion strains, locus YNL006W, strain LST8, active compounds read low): 0.983
normalized growth (S. cerevisiae deletion strains, locus YNL020C, strain ARK1, active compounds read low): 0.956
normalized growth (S. cerevisiae deletion strains, locus YNL153C, strain GIM3, active compounds read low): 0.911 (active)
normalized growth (S. cerevisiae deletion strains, locus YNL161W, strain CBK1, active compounds read low): 0.994
normalized growth (S. cerevisiae deletion strains, locus YNL183C, strain NPR1, active compounds read low): 0.979
normalized growth (S. cerevisiae deletion strains, locus YNL207W, strain RIO2, active compounds read low): 0.985
normalized growth (S. cerevisiae deletion strains, locus YNL222W, strain SSU72, active compounds read low): 0.982
normalized growth (S. cerevisiae deletion strains, locus YNL298W, strain CLA4 (second series), active compounds read low): 0.563 (active)
normalized growth (S. cerevisiae deletion strains, locus YNL307C, strain MCK1 (second series), active compounds read low): 0.931
normalized growth (S. cerevisiae deletion strains, locus YNL322C, strain KRE1, active compounds read low): 0.982
normalized growth (S. cerevisiae deletion strains, locus YNR030W, strain Alg12, active compounds read low): 0.861 (active)
normalized growth (S. cerevisiae deletion strains, locus YOL006C, strain TOP1, active compounds read low): 0.661 (active)
normalized growth (S. cerevisiae deletion strains, locus YOL078W, strain AVO1, active compounds read low): 0.982
normalized growth (S. cerevisiae deletion strains, locus YOL136C, strain PFK27, active compounds read low): 0.908
normalized growth (S. cerevisiae deletion strains, locus YOR061W, strain CKA2, active compounds read low): 0.965
normalized growth (S. cerevisiae deletion strains, locus YOR119C, strain RIO1, active compounds read low): 0.958
normalized growth (S. cerevisiae deletion strains, locus YOR231W, strain MKK1, active compounds read low): 0.853
normalized growth (S. cerevisiae deletion strains, locus YOR329C, strain SCD5, active compounds read low): 0.992
normalized growth (S. cerevisiae deletion strains, locus YPL031C, strain PHO85, active compounds read low): 0.941
normalized growth (S. cerevisiae deletion strains, locus YPL055C, strain LGE1, active compounds read low): 0.919
normalized growth (S. cerevisiae deletion strains, locus YPL153C, strain RAD53, active compounds read low): 0.93
normalized growth (S. cerevisiae deletion strains, locus YPL204W, strain HRR25, active compounds read low): 0.963
normalized growth (S. cerevisiae deletion strains, locus YPL209C, strain IPL1, active compounds read low): 0.991
normalized growth (S. cerevisiae deletion strains, locus YPL241C, strain CIN2, active compounds read low): 1.01
normalized growth (S. cerevisiae deletion strains, locus YPL256C, strain CLN2, active compounds read low): 0.8 (active)
normalized growth (S. cerevisiae deletion strains, locus YPR025C, strain CCL1, active compounds read low): 0.987
normalized growth (S. cerevisiae deletion strains, locus YPR106W, strain ISR1, active compounds read low): 0.975
normalized growth (S. cerevisiae deletion strains, locus YPR111W, strain DBF20, active compounds read low): 0.955
normalized growth (S. cerevisiae deletion strains, locus YPR135W, strain CTF4, active compounds read low): 0.671
normalized growth (S. cerevisiae deletion strains, strain NNK1, active compounds read low): 0.977
normalized growth (S. cerevisiae deletion strains, strain TSCII, active compounds read low): 0.972
normalized growth (S. cerevisiae strains, strain wild type, active compounds read low): 0.862 (active)
